Laboratory results from PubChem BioAssay (NCATS).
Inconclusive results are not listed. Activity calls are given as the source filed them. Calls follow the shape of the dose curve; as a rule, active = well fitted inhibition curve with a large enough effect; inconclusive = small, poorly fitted or top-dose-only effect; inactive = flat fitted curve, though single readings scatter.

These molecules were tested on PC15 (assay: qHTS profiling for inhibitors of Plasmodium falciparum proliferation (AID 504749; also: nearly all actives have a fitted effect of over 60% in size;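 as to activity, negative = inhibition: 0% = DMSO vehicle and full inhibition = artemisinin control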)). Conditions: P. falciparum in erythrocytes, SYBR Green DNA, 72 h; series mostly up to 28.7 µM; activity, negative = inhibition: at the top concentration.
How it was run: (§1)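 P. falciparum-infected erythrocytes (0.3% parasitemia, 2.5% hematocrit final) were exposed to compounds for 72 h at 37 C in 5% CO2, then lysed with SYBR Green buffer overnight at room temperature; parasite DNA fluorescence was normalized to artemisinin and DMSO controls.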
Potency is read from the fitted curve at half-maximal effect.

Row | Compound | activity, negative = inhibition | outcome
1 | Cc1cccc(C)c1OCC(C)N (configuration not stated) | -17.9% (inactive) | –
2 | CC1(C)O[C@H]2C[C@@H]3[C@H]4CCC5=CC(=O)C=C[C@]5(C)[C@@]4(F)[C@@H](O)C[C@]3(C)[C@]2(C(=O)CO)O1 | -29.5% (inactive) | –
3 | COc1ccc(Cc2nccc3cc(OC)c(OC)cc23)cc1OC | 12.9% [at 12.8 µM] (inactive) | –
4 | CC(=O)c1ccc(S(=O)(=O)NC(=O)NC2CCCCC2)cc1 | 12.4% (inactive) | –
5 | CC(=O)N[C@@H](CS)C(=O)O | 3.02% (inactive) | –
6 | Cc1cnc(C(=O)O)c[n+]1[O-] | 0.476% (inactive) | –
7 | O=C1NC(=O)C(c2ccccc2)(c2ccccc2)N1 | 3.64% (inactive) | –
8 | CN(C)CCC(c1ccccc1)c1ccccn1 (configuration not stated) | -29.8% (inactive) | –
9 | O=C1NCC2(CCN(CCc3ccccc3)CC2)O1 | 1.87% (inactive) | –
10 | CC(=O)O[C@]1(C(C)=O)CC[C@H]2[C@@H]3C=C(Cl)C4=CC(=O)[C@@H]5C[C@@H]5[C@]4(C)[C@H]3CC[C@@]21C | -25.5% (inactive) | –
11 | NC(N)=Nc1nc(CSCC/C(N)=N/S(N)(=O)=O)cs1 | 3.12% (inactive) | –
12 | CCCCCN(C)CCC(O)(P(=O)(O)O)P(=O)(O)O | 8.37% (inactive) | –
13 | NCCS | 0.717% (inactive) | –
14 | COc1ccccc1N1CCN(CCCNc2cc(=O)n(C)c(=O)n2C)CC1 | – | inactive
15 | O=C(NCCN1CCOCC1)c1ccc(Cl)cc1 | -26.1% (inactive) | –
16 | C[C@@H](O)[C@H]1C(=O)N2C(C(=O)O)=C(S[C@@H]3CN[C@H](C(=O)N(C)C)C3)[C@H](C)[C@H]12 | 11.9% (inactive) | –
17 | CC(=O)CCCCn1c(=O)c2c(ncn2C)n(C)c1=O | 10.5% [at 12.8 µM] (inactive) | –
18 | O=C(O)c1cc(-c2ccccc2)nc2ccccc12 | 9.73% (inactive) | –
19 | O=C(O)Cc1cccc2ccccc12 | 11.9% (inactive) | –
20 | CCN(CC)C(=O)c1ccc(O)c(OC)c1 | – | inactive
21 | CCCCC1C(=O)N(c2ccccc2)N(c2ccccc2)C1=O | – | inactive
22 | CCCNC(=O)NS(=O)(=O)c1ccc(Cl)cc1 | 1.77% (inactive) | –
23 | CCN1CCC[C@H]1CNC(=O)c1cc(S(N)(=O)=O)ccc1OC | 6.67% (inactive) | –
24 | C[N+](C)(C)CCCCCC[N+](C)(C)C | 9.36% (inactive) | –
25 | O=c1[nH]cnc2c1ncn2[C@H]1CC[C@@H](CO)O1 | -6.95% (inactive) | –
26 | CCN(CC)CCNC(=O)c1ccc(N)cc1 | 4.67% (inactive) | –
27 | O=C(O)c1c(Cl)c(Cl)c(Cl)c(Cl)c1-c1c2cc(I)c(=O)c(I)c-2oc2c(I)c(O)c(I)cc12 | 0.743% (inactive) | –
28 | CCOC(=O)O[C@]1(C(=O)OCCl)CC[C@@H]2[C@H]3CCC4=CC(=O)C=C[C@]4(C)[C@@H]3[C@@H](O)C[C@@]21C | -2.21% (inactive) | –
29 | Clc1ccc(Cn2c(CN3CCCC3)nc3ccccc32)cc1 | -13.1% [at 12.8 µM] (inactive) | –
30 | CCN(CC)CCOC(=O)c1ccc(N)cc1 | 21.6% [at 12.8 µM] (inactive) | –

The molecules below were run on PC26 in the same assay as above. Conditions: P. falciparum in erythrocytes, SYBR Green DNA, 72 h; series mostly up to 28.7 µM; activity, negative = inhibition: at the top concentration.
How it was run: as §1

Row | Compound | activity, negative = inhibition | Potency
31 | Cc1cccc(C)c1OCC(C)N (configuration not stated) | -12.9% (inactive) | –
32 | CC1(C)O[C@H]2C[C@@H]3[C@H]4CCC5=CC(=O)C=C[C@]5(C)[C@@]4(F)[C@@H](O)C[C@]3(C)[C@]2(C(=O)CO)O1 | -19.6% (inactive) | –
33 | CC(=O)c1ccc(S(=O)(=O)NC(=O)NC2CCCCC2)cc1 | -3.43% (inactive) | –
34 | CC1=C(/C=C/C(C)=C/C=C/C(C)=C/C(=O)Nc2ccc(O)cc2)C(C)(C)CCC1 | – | 12 µM (active)
35 | CC(=O)N[C@@H](CS)C(=O)O | 4.02% (inactive) | –
36 | Cc1cnc(C(=O)O)c[n+]1[O-] | 1.85% (inactive) | –
37 | O=C1NC(=O)C(c2ccccc2)(c2ccccc2)N1 | 1.11% (inactive) | –
38 | O=C1NCC2(CCN(CCc3ccccc3)CC2)O1 | -1.62% (inactive) | –
39 | NC(N)=Nc1nc(CSCC/C(N)=N/S(N)(=O)=O)cs1 | -10.1% (inactive) | –
40 | CCCCCN(C)CCC(O)(P(=O)(O)O)P(=O)(O)O | 9.13% (inactive) | –
41 | NCCS | -4.03% (inactive) | –
42 | COc1ccccc1N1CCN(CCCNc2cc(=O)n(C)c(=O)n2C)CC1 | – | inactive
43 | O=C(NCCN1CCOCC1)c1ccc(Cl)cc1 | 2.33% (inactive) | –
44 | C[C@@H](O)[C@H]1C(=O)N2C(C(=O)O)=C(S[C@@H]3CN[C@H](C(=O)N(C)C)C3)[C@H](C)[C@H]12 | 3.25% (inactive) | –
45 | CC(=O)CCCCn1c(=O)c2c(ncn2C)n(C)c1=O | -5.28% [at 12.8 µM] (inactive) | –
46 | O=C(O)c1cc(-c2ccccc2)nc2ccccc12 | 4.2% (inactive) | –
47 | O=C(O)Cc1cccc2ccccc12 | 0.667% (inactive) | –
48 | CCN(CC)C(=O)c1ccc(O)c(OC)c1 | – | inactive
49 | CCCNC(=O)NS(=O)(=O)c1ccc(Cl)cc1 | -0.885% (inactive) | –
50 | CCN1CCC[C@H]1CNC(=O)c1cc(S(N)(=O)=O)ccc1OC | 2.22% (inactive) | –
51 | C[N+](C)(C)CCCCCC[N+](C)(C)C | 12.1% (inactive) | –
52 | O=c1[nH]cnc2c1ncn2[C@H]1CC[C@@H](CO)O1 | -11.5% (inactive) | –
53 | CCN(CC)CCNC(=O)c1ccc(N)cc1 | 4.87% (inactive) | –
54 | O=C(O)c1c(Cl)c(Cl)c(Cl)c(Cl)c1-c1c2cc(I)c(=O)c(I)c-2oc2c(I)c(O)c(I)cc12 | -2.36% (inactive) | –
55 | COCCCCC(=NOCCN)c1ccc(C(F)(F)F)cc1 | – | 6.75 µM (active)
56 | CCOC(=O)O[C@]1(C(=O)OCCl)CC[C@@H]2[C@H]3CCC4=CC(=O)C=C[C@]4(C)[C@@H]3[C@@H](O)C[C@@]21C | -3.85% (inactive) | –
57 | CCN(CC)CCOC(=O)c1ccc(N)cc1 | 15.6% [at 12.8 µM] (inactive) | –

What follows are molecules tested on PC49 in the same assay as above. Conditions: P. falciparum in erythrocytes, SYBR Green DNA, 72 h; series mostly up to 28.7 µM; activity, negative = inhibition: at the top concentration.
How it was run: as §1

Row | Compound | activity, negative = inhibition | outcome
58 | CC1(C)O[C@H]2C[C@@H]3[C@H]4CCC5=CC(=O)C=C[C@]5(C)[C@@]4(F)[C@@H](O)C[C@]3(C)[C@]2(C(=O)CO)O1 | 7.56% (inactive) | –
59 | COc1ccc(Cc2nccc3cc(OC)c(OC)cc23)cc1OC | 10.5% [at 12.8 µM] (inactive) | –
60 | CC(=O)c1ccc(S(=O)(=O)NC(=O)NC2CCCCC2)cc1 | 1.34% (inactive) | –
61 | CC(=O)N[C@@H](CS)C(=O)O | 5.01% (inactive) | –
62 | Cc1cnc(C(=O)O)c[n+]1[O-] | 4.04% (inactive) | –
63 | O=C1NC(=O)C(c2ccccc2)(c2ccccc2)N1 | 9.17% (inactive) | –
64 | CC/C(=C(\c1ccccc1)c1ccc(OCCN(C)C)cc1)c1ccccc1 | -2.16% (inactive) | –
65 | O=C1NCC2(CCN(CCc3ccccc3)CC2)O1 | 4.13% (inactive) | –
66 | CC(=O)O[C@]1(C(C)=O)CC[C@H]2[C@@H]3C=C(Cl)C4=CC(=O)[C@@H]5C[C@@H]5[C@]4(C)[C@H]3CC[C@@]21C | 12.9% (inactive) | –
67 | NC(N)=Nc1nc(CSCC/C(N)=N/S(N)(=O)=O)cs1 | 2.07% (inactive) | –
68 | CCCCCN(C)CCC(O)(P(=O)(O)O)P(=O)(O)O | 6.03% (inactive) | –
69 | NCCS | 15.4% (inactive) | –
70 | COc1ccccc1N1CCN(CCCNc2cc(=O)n(C)c(=O)n2C)CC1 | – | inactive
71 | O=C(NCCN1CCOCC1)c1ccc(Cl)cc1 | -3.14% (inactive) | –
72 | C[C@@H](O)[C@H]1C(=O)N2C(C(=O)O)=C(S[C@@H]3CN[C@H](C(=O)N(C)C)C3)[C@H](C)[C@H]12 | 4.79% (inactive) | –
73 | CC(=O)CCCCn1c(=O)c2c(ncn2C)n(C)c1=O | 12.2% [at 12.8 µM] (inactive) | –
74 | O=C(O)c1cc(-c2ccccc2)nc2ccccc12 | 13.5% (inactive) | –
75 | O=C(O)Cc1cccc2ccccc12 | 12.3% (inactive) | –
76 | CCN(CC)C(=O)c1ccc(O)c(OC)c1 | – | inactive
77 | CCCCC1C(=O)N(c2ccccc2)N(c2ccccc2)C1=O | – | inactive
78 | O=C1Nc2ccc(Cl)cc2C(C#CC2CC2)(C(F)(F)F)O1 (configuration not stated) | 10.9% (inactive) | –
79 | CCCNC(=O)NS(=O)(=O)c1ccc(Cl)cc1 | 10.8% (inactive) | –
80 | CCN1CCC[C@H]1CNC(=O)c1cc(S(N)(=O)=O)ccc1OC | 4.26% (inactive) | –
81 | C[N+](C)(C)CCCCCC[N+](C)(C)C | 1.24% (inactive) | –
82 | O=c1[nH]cnc2c1ncn2[C@H]1CC[C@@H](CO)O1 | 6.74% (inactive) | –
83 | CCN(CC)CCNC(=O)c1ccc(N)cc1 | 5.13% (inactive) | –
84 | O=C(O)c1c(Cl)c(Cl)c(Cl)c(Cl)c1-c1c2cc(I)c(=O)c(I)c-2oc2c(I)c(O)c(I)cc12 | 6.22% (inactive) | –
85 | CCOC(=O)O[C@]1(C(=O)OCCl)CC[C@@H]2[C@H]3CCC4=CC(=O)C=C[C@]4(C)[C@@H]3[C@@H](O)C[C@@]21C | 2.15% (inactive) | –
86 | Clc1ccc(Cn2c(CN3CCCC3)nc3ccccc32)cc1 | 0.0905% [at 12.8 µM] (inactive) | –
87 | CCN(CC)CCOC(=O)c1ccc(N)cc1 | 15.1% [at 12.8 µM] (inactive) | –
